The antibiotic and cytotoxicity screens of Wong et al. (2023)
In all, about 39,000 compounds went through this assay and about 1,500 (3.8%) were called active. The full list was thinned out, with actives kept by preference.

Each compound was assayed on HSkMC (human skeletal muscle cells) (assay: cytotoxicity call (relative viability < 0.9)). Details: 10 µM.
For `NC(=O)NCC#Cc1ccc2c(c1)[C@]1(C(=O)N2)[C@H](c2ccc(OCCO)cc2)N2[C@H](c3ccccc3)[C@H](c3ccccc3)OC(=O)[C@H]2[C@@H]1C(N)=O`, the cytotoxicity call was “inactive”. In the case of `COc1ccc2c3c([nH]c2c1)[C@H](CO)N(C[C@]13CCN(CC1)CC1CCCC1)C(=O)Nc1cccc(c1)F`, the cytotoxicity call is reported as “inactive”. `C[C@@H]1CCCCO[C@H](CN(C)Cc2ccc(C(F)(F)F)cc2)[C@@H](C)CN([C@@H](C)CO)C(=O)c2cc(NC(=O)NC3CCCCC3)ccc2O1` was tested, and the cytotoxicity call was “inactive”. With `CCCN(C)C[C@@H]1OCCCC[C@@H](C)Oc2ccc(NC(=O)Nc3ccc(C(F)(F)F)cc3)cc2C(=O)N([C@H](C)CO)C[C@@H]1C` the cytotoxicity call was “inactive”. In the case of `CC1(C)OC(=O)C2(C(=O)O1)[C@@H](c1ccc(-c3ccc(-c4ccc(O)cc4)cc3)cc1)CC(=O)C[C@H]2c1ccccc1`, the cytotoxicity call is reported as “inactive”. In the case of `C[C@H](CO)N1C[C@H](C)[C@H](CN(C)Cc2ccc(Cl)c(Cl)c2)Oc2ccc(NC(=O)Nc3ccc(C(F)(F)F)cc3)cc2CC1=O`, the cytotoxicity call is reported as “active”. With `C[C@@H]1CN([C@@H](C)CO)C(=O)c2cc(NC(=O)Nc3ccc(C(F)(F)F)cc3)ccc2O[C@@H](C)CCCCO[C@H]1CN(C)Cc1ccccc1` the cytotoxicity call was “active”. With `C[C@H](CO)N1C[C@H](C)[C@@H](CN(C)C(=O)Nc2cccc3ccccc23)Oc2c(NS(=O)(=O)c3cccs3)cccc2C1=O` the cytotoxicity call was “inactive”. For `C[C@H](O)C#Cc1ccc2c(c1)O[C@H](CN(C)C(=O)Nc1ccccc1)[C@@H](C)CN([C@H](C)CO)S2(=O)=O`, the cytotoxicity call was “inactive”. `C[C@@H]1CN([C@H](C)CO)S(=O)(=O)c2ccc(-c3cccnc3)cc2O[C@H]1CN(C)C(=O)c1cccc(F)c1` was tested, and the cytotoxicity call was “inactive”. For `C[C@@H]1CN([C@H](C)CO)C(=O)Cc2cc(NC(=O)Nc3ccc(C(F)(F)F)cc3)ccc2O[C@@H]1CN(C)Cc1ccc(-c2ccccc2)cc1`, the cytotoxicity call was “active”. With `CCC(C)n1ncn(-c2ccc(N3CCN(c4ccc(OCC5COC(Cn6cncn6)(c6ccc(Cl)cc6Cl)O5)cc4)CC3)cc2)c1=O.Cl.Cl` (stereo not given) the cytotoxicity call was “inactive”. With `COCC(=O)N1C[C@@H](C)[C@@H](OC)CN(C)C(=O)c2cc(NC(=O)c3ccc(OC)cc3)ccc2OC[C@@H]1C` the cytotoxicity call was “inactive”. For `C[C@@H]1CN([C@H](C)CO)C(=O)c2cccc(NS(=O)(=O)c3ccc(F)cc3)c2O[C@@H]1CN(C)C(=O)Nc1ccc(C(F)(F)F)cc1`, the cytotoxicity call was “inactive”. `COc1ccc(NC(=O)Nc2ccc3c(c2)CC(=O)N([C@H](C)CO)C[C@H](C)[C@@H](CN(C)Cc2ccc(-c4ccccc4)cc2)O3)cc1` was tested, and the cytotoxicity call was “active”. In the case of `C[C@H]1CN([C@@H](C)CO)C(=O)Cc2cc(NC(=O)NC3CCCCC3)ccc2O[C@@H]1CN(C)C(=O)Nc1ccc(C(F)(F)F)cc1`, the cytotoxicity call is reported as “inactive”. `C[C@H]1CN([C@@H](C)CO)C(=O)Cc2cc(NS(=O)(=O)c3cn(C)cn3)ccc2O[C@H]1CN(C)S(=O)(=O)c1ccc(Cl)cc1` was tested, and the cytotoxicity call was “inactive”. With `C[C@@H]1CCCCO[C@@H](CN(C)Cc2ccc(Cl)c(Cl)c2)[C@@H](C)CN([C@@H](C)CO)C(=O)c2cc(NS(=O)(=O)c3ccc(F)cc3)ccc2O1` the cytotoxicity call was “inactive”. With `C[C@@H]1CCCCO[C@@H](CN(C)C(=O)C2CCCCC2)[C@@H](C)CN([C@@H](C)CO)C(=O)c2cc(NC(=O)Cc3ccccc3)ccc2O1` the cytotoxicity call was “inactive”. `COc1cccc(S(=O)(=O)Nc2ccc3c(c2)[C@H]2C[C@H](CC(=O)NCCc4ccccc4)O[C@@H](CO)[C@H]2O3)c1` was tested, and the cytotoxicity call was “inactive”.
